# Screening results as filed in PubChem.
# The list is not random: actives were taken first. Their share in the collection is about 2.8%.
# PAX8 reporter: inhibitors of PAX8 transcriptional activity in RMG-I cells; RMG-I TPO-luciferase reporter, SteadyGlo, 24 h; inhibition, % at 12.6 µM; actives 1.2% (n = 360,000); AID 652154;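 active means mean replicate inhibition at least 60% with every replicate also reaching 60%; inconclusive means only one of the two criteria is met; inactive means mean below 60% and not all replicates reaching 60%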;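 further: luciferase light reporting Pax8 driven TPO promoter activity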
# TROY NFkB inh: inhibitors of TROY-dependent NF-kB signaling; Q293 LMP1-TROYcd NF-kB luciferase reporter, 4 h; inhibition, % at 10 µM; actives 0.98% (n = 360,000); AID 1347056;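 active means compounds whose plate-normalised and pattern-corrected inhibition of the luciferase reporter signal at the single screening dose is 50% or more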
# TWEAK Fn14 block: TWEAK-Fn14 signaling inhibition; TWEAK-stimulated Fn14 reporter cells, luciferase luminescence, 8 h; inhibition, % at 10 µM; actives 2% (n = 360,000); AID 1159606; in the data active means inhibition above about 50%
# LGR2 antag: inhibitors of bursicon-induced Drosophila LGR2 receptor cAMP signaling | HEK293 LGR2, CRE-luciferase, bursicon-stimulated, 4 h | inhibition, % at 9.99 µM | actives 0.35% (n = 380,000);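 active means drop in luminescence signal, shown as inhibition above about 50% in the replicate tests, limit read from the data, passing the limit was not always enough; inconclusive means probably only some replicates passing the limit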;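 further: agonist challenge used bursicon conditioned medium at about half maximal strength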
# EWS-Fli inh: blocks EWS/Fli oncoprotein-driven transcription; A673 NR0B1-luciferase reporter, viability-normalised; inhibition, % at 12.6 µM; actives 0.67% (n = 350,000); AID 651661;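 active means mean inhibition of at least 50% after viability correction, with every replicate also passing that limit; inconclusive means mean reaches 50% but only one of two replicates passes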;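 further: firefly luciferase signal divided by Alamar Blue viability fluorescence both relative to DMSO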
# Hits are given with their value; i = inactive; ? = inconclusive; nt = no result given.
SMILES,PAX8 reporter,TROY NFkB inh,TWEAK Fn14 block,LGR2 antag,EWS-Fli inh
C[C@@H]1CN([C@@H](C)CO)C(=O)c2cccc(NC(=O)C3CCCCC3)c2O[C@H]1CN(C)Cc1ccc(C(=O)O)cc1,nt,nt,nt,i,i
CCO[C@@H]1OC(C(=O)NCc2nc3ccccc3[nH]2)=C[C@H](C2CC2)[C@H]1CCCO,i,i,i,i,i
COc1cc(C(=O)Oc2cccc(Nc3ncnc4ccccc34)c2)cc(OC)c1OC,nt,79,99,85,i
CC(C)C(=O)Nc1cccc(NC(=O)c2ccc(Cl)cc2Cl)c1,i,56,i,i,i
C[C@@H]1CN([C@@H](C)CO)C(=O)c2cc(NC(=O)C3CC3)ccc2O[C@H]1CN(C)CC1CCCCC1,i,nt,nt,i,i
Cc1ccc(NC2CCCN(C(=O)C3CCCCC3)C2)cc1C (stereo not given),i,i,69,i,i
COc1ccc(C=NNc2ccc(S(=O)(=O)Nc3ccccc3C(=O)O)cc2[N+](=O)[O-])c(OC)c1,nt,59,i,nt,nt
COc1cc(/C=C/C(C)=O)cc(OC)c1OC,i,i,i,nt,nt
O=C(Nc1ccccc1)N1CCCCN2[C@H](CO)[C@H](c3ccc(C#Cc4ccccc4)cc3)[C@@H]2C1,i,nt,nt,i,i
Cc1nn(-c2ccccc2)c(Cl)c1/C=N/Nc1ccc(S(=O)(=O)Nc2ccccc2C(=O)O)cc1[N+](=O)[O-],nt,52,i,i,nt
COCCOC(=O)c1[nH]c2c(c1C)C(=O)CC(c1ccco1)C2 (stereo not given),i,i,i,i,65
CCc1cc2c(COC(=O)c3cccc(NS(C)(=O)=O)c3)cc(=O)oc2cc1O,i,53,55,i,nt
COc1cc(-c2noc(C)c2C#Cc2ccsc2)cc(OC)c1OC,i,i,i,i,59
COc1ccc(-n2c(-c3ccc(Cl)cc3)c[n+]3c2CCCCC3)cc1,i,i,i,i,i
C[C@H]1CCCCO[C@@H](CN(C)S(=O)(=O)c2ccc(Cl)cc2)[C@@H](C)CN([C@@H](C)CO)C(=O)c2cc(NS(=O)(=O)c3ccc(F)cc3)ccc2O1,63,nt,nt,i,i
Cc1noc(C)c1NC(=O)N(C)C[C@@H]1Oc2ccc(NC(=O)NC3CCCCC3)cc2CC(=O)N([C@@H](C)CO)C[C@H]1C,nt,nt,nt,i,i
COc1cc(OC)c(C(=O)C=Cc2ccc(OC)c(OC)c2)c(OC)c1,i,i,i,i,i
Cc1nc(-c2cccc(NC(=O)c3cccs3)c2)cs1,i,i,i,nt,nt
CCc1ccc(NCc2nc3ccccc3c(=O)[nH]2)cc1,i,67,i,nt,nt
COc1ccc(NC(=O)c2oc3ccccc3c2NC(=O)c2ccco2)c(OC)c1,nt,i,i,nt,nt
COc1cccc(/C=C2\SC(=S)N(CCC(=O)NCCc3ccc(O)cc3)C2=O)c1,99.9,i,i,i,nt
Cc1ccc(S(=O)(=O)Nc2cccc3c2O[C@@H](CN(C)Cc2ccc(Oc4ccccc4)cc2)[C@@H](C)CN([C@H](C)CO)C3=O)cc1,90,nt,nt,i,i
CCNC(=O)C[C@@H]1CC[C@@H]2[C@H](COC[C@H](O)CN2C(=O)c2cccnc2)O1,i,nt,nt,i,i
O=C(C#Cc1ccccc1)c1ccco1,124,58,94,50,64
Cc1ccccc1C1NC(=O)c2ccccc2O1 (stereo not given),i,i,87.6,i,i
SMILES,PAX8 reporter,TROY NFkB inh,TWEAK Fn14 block,LGR2 antag,EWS-Fli inh
COc1ccc(-c2cnc(C(O)c3ccccc3)[nH]2)cc1 (stereo not given),i,51,i,i,i
N=c1ccn2c(n1)O[C@H]1[C@@H](CO)[C@H](O)O[C@H]12,i,i,i,i,i
Cc1ccc(-c2cn(-c3ccccc3)c3[n+]2CCCS3)cc1,79,i,i,i,i
C[C@@H]1CN([C@H](C)CO)C(=O)c2cccc(NC(=O)C3CCCCC3)c2O[C@@H]1CN(C)S(=O)(=O)c1ccc(F)cc1,nt,nt,nt,i,i
C[C@H](CO)N1C[C@H](C)[C@H](CN(C)Cc2ccc(Oc3ccccc3)cc2)Oc2ccc(NC(=O)Nc3ccc4c(c3)OCO4)cc2C1=O,nt,nt,nt,i,i
O=C(c1ccc(F)cc1)N1CCN(C2=NS(=O)(=O)c3ccccc32)CC1,i,i,i,i,i
CCOc1ccc(NC(=O)c2cnsn2)cc1,nt,i,57,nt,nt
Cc1nn(C)c(C)c1S(=O)(=O)N1CCC(C(=O)Nc2ccc3c(c2)OCCO3)CC1,i,66.0,78.9,i,i
CC1=CC(C)(C)N(C(=O)CCl)c2cc(C)ccc21,i,i,i,i,68.4
COc1c(C(=O)Nc2ccc(Cc3ccncc3)cc2)ccc2ccccc12,i,56.8,i,i,nt
O=c1cc(C(F)(F)F)nc(SCc2cccc3ccccc23)[nH]1,i,62,i,i,i
O=[N+]([O-])c1cccc(NC(=S)Nc2nc(-c3ccccc3Cl)cs2)c1,i,i,56,i,i
Cc1noc(C)c1S(=O)(=O)Nc1ccc2c(c1)C(=O)N([C@H](C)CO)C[C@@H](C)[C@H](CN(C)Cc1ccc(Cl)c(Cl)c1)OCCCC[C@@H](C)O2,74.7,nt,nt,i,i
O=C(CSc1nc2ccccc2c(=O)n1-c1ccccc1)N1CCc2ccccc2C1,nt,i,i,i,nt
N#C[C@@H]1[C@H](c2ccc(C#CC3CCCC3)cc2)[C@H](CO)N1C(=O)Nc1ccc(F)cc1,85.5,nt,nt,i,i
O=C(c1ccc(CSc2nc3ccncc3[nH]2)cc1)N1CCCCCC1,i,i,i,i,i
CC1=NN(C(=O)c2c(Br)cnn2C)C(O)(C(F)(F)F)C1 (stereo not given),nt,i,72,nt,nt
C[C@@H]1CN([C@H](C)CO)S(=O)(=O)c2ccc(C3=CCCC3)cc2O[C@@H]1CN(C)C(=O)c1cnccn1,i,nt,nt,i,i
C[C@H](CO)N1C[C@H](C)[C@H](CN(C)S(=O)(=O)c2ccccc2)Oc2c(cccc2N(C)C)C1=O,i,nt,nt,i,i
CC(C)C(=O)N1CCN(c2ccc(NC(=O)c3ccc([N+](=O)[O-])o3)cc2Cl)CC1,88,i,i,i,61
O=C(NC(=S)Nc1ccc2ncccc2c1)c1ccccc1,i,64,i,i,i
Cc1cc(C)c(C(=O)/C=C/c2cccs2)c(=O)[nH]1,i,i,i,i,i
CC(C)(C)OC(=O)NCCCCCNC(=O)c1nc[nH]c1C(=O)NCCCCCNC(=O)OC(C)(C)C,i,58,65,102,i
CC(=O)N(C)C[C@@H]1Oc2cc(-c3ccccc3)ccc2S(=O)(=O)N([C@@H](C)CO)C[C@@H]1C,i,nt,nt,i,i
CCCNC(=O)Nc1ccc2c(c1)C(=O)N(C)[C@H]1CC[C@@H](CC(=O)NC)O[C@H]1CO2,i,nt,nt,i,i
CN[C@H]1CCc2cc(OC)c(OC)c(OC)c2-c2ccc(N(C)CC(OC)OC)c(=O)cc21,?,i,i,i,i
CO[C@@H]1CN(C)C(=O)c2ccc(NC(=O)Nc3c(C)noc3C)cc2OC[C@@H](C)N(CC2CC2)C[C@H]1C,i,nt,nt,i,i
Cc1c(C(N)=O)c(-c2ccccc2)nn1-c1ccccc1,i,i,i,i,nt
